Results filed as inconclusive are left out. Active and inactive are the calls of the source. The call rests on the fitted dose curve; in most records, active means well fitted cell-killing curve with a large enough effect; inconclusive means small, poorly fitted or top-dose-only effect, or effect the other way; inactive means no such curve, though single readings can be large or run the other way.
assay: Quantitative High-Throughput drug screen in 47 multiple myeloma cell lines against the NCATS MIPE library collection: OCIMY7_PLB cell viability assay (AID 1918987); details: OCI-MY7 myeloma viability, CellTiter-Glo ATP, 48 h; series mostly up to 45.8 µM; further: nearly all actives have a fitted effect of over 65% in size
From the text: PI: Beverly A. Mock Ph.D.
Laboratory of Cancer Biology and Genetics,
Center for Cancer Research, National Cancer Institute,
National Institute of Health, Bethesda, Maryland
Drug resistance and disease progression are common in multiple myeloma (MM) patients, underscoring the need for new therapeutic combinations. […] We hypothesized that effective combinations would reduce MYC expression and enhance p16 activity. […] These preclinical data identify potentially useful drug combinations for evaluation in drug-resistant MM and reveal potential mechanisms of combined drug sensitivity.
Described herein is the primary MIPE qHTS used to cherrypick compounds. Validated compounds were then further tested for potential synergistic activiy.
[1] Peat TJ, Gaikwad SM, Dubois W, Gyabaah-Kessie N, Zhang S, Gorjifard S, Phyo Z, Andres M, Hughitt VK, Simpson RM, Miller MA, Girvin AT, Taylor A, Williams D, D'Antonio N, Zhang Y, Rajagopalan A, Flietner E, Wilson K, Zhang X, Shinn P, Klumpp-Thomas C, McKnight C, Itkin Z, Chen L, Kazandijian D, Zhang J, Michalowski AM, Simmons JK, Keats J, Thomas CJ, Mock BA. Drug combinations identified by high-throughput screening promote cell cycle transition and upregulate Smad pathways in myeloma. Cancer Lett. 2023 Aug 1;568:216284. doi: 10.1016/j.canlet.2023.216284. Epub 2023 Jun 24. PMID: 37356470; PMCID: PMC10408729.
SEQUENCE No. (e.g., 1, 2, 3, etc.); […] (e.g., Cells, Incubation, Reagent, etc.); VALUE and DESCRIPTION.
1; Cells; 5 uL; white, solid bottom 1536-well Greiner assay plate.
2; Compounds; 23 nL; Kalypsis pin tool (Wako USA) equipped with a 1536-well pin head to transfer to the assay plates.
3; Incubation; 48 hours; 37C incubation.
4; Reagent;5uL; CellTiter Glo (Promega).
5; Detector; 425V; Luminescence; Viewlux PerkinElmer.
NOTES (numbers refer to Sequence numbers above)
1. The cell-based screening methods employed in this study were like those previously published. Briefly, the corresponding myeloma cell lines were screened in 1,536-well plates with 500 cells, 5-uL per well for inhibition of cell viability (assessed by measuring ATP levels with CellTiterGlo).
2. NCATS MIPE 4.0 library of approved and investigational drugs were added using the Kalypsis pin tool. Wells treated with DMSO only for 100% viability and media only for 0% viability were used as controls.
3. The assay plates were covered and incubated for 48 hours in a 37C, 5% CO2 incubator with controlled humidity.
4. After 48 hours, CellTilter-GloTM luminescent substrate mix (Promega) reagent was added to the assay plate and plates we incubated for 5 min at room temperature.
5. Signal was measured as median relative luminescence units on a ViewLux (PerkinElmer) multiplate reader.
[1] Heske CM, Davis MI, Baumgart JT, Wilson K, Gormally MV, Chen L, Zhang X, Ceribelli M, Duveau DY, Guha R, Ferrer M, Arnaldez FI, Ji J, Tran HL, Zhang Y, Mendoza A, Helman LJ, Thomas CJ. Matrix Screen Identifies Synergistic Combination of PARP Inhibitors and Nicotinamide Phosphoribosyltransferase (NAMPT) Inhibitors in Ewing Sarcoma. Clin Cancer Res. 2017 Dec 1;23(23):7301-7311. doi: 10.1158/1078-0432.CCR-17-1121. Epub 2017 Sep 12. PMID: 28899971; PMCID: PMC6636827.
Potency means the concentration at half of the fitted maximal effect.

SMILES	Potency
CC(C)Cc1ccc(C(C)C(=O)O)cc1 (stereo not given)	inactive
CCCCc1oc2ccccc2c1C(=O)c1cc(I)c(OCCN(CC)CC)c(I)c1	18.7 µM (active)
CCC1(C)CC(=O)NC1=O (stereo not given)	inactive
CN(C)C(=N)N=C(N)N	inactive
Nc1nc2c(ncn2COC(CO)CO)c(=O)[nH]1	2.64 µM (active)
CN1C2CCC1CC(OC(=O)C(CO)c1ccccc1)C2 (stereo not given)	inactive
C[C@H]1c2cccc(O)c2C(O)=C2C(=O)[C@]3(O)C(O)=C(C(N)=O)C(=O)[C@@H](N(C)C)[C@@H]3[C@@H](O)[C@@H]21	11.8 µM (active)
CN(C)C(=O)C(CCN1CCC(O)(c2ccc(Cl)cc2)CC1)(c1ccccc1)c1ccccc1	20.9 µM (active)
CN(CCOc1ccc(NS(C)(=O)=O)cc1)CCc1ccc(NS(C)(=O)=O)cc1	inactive
Cc1cc(C(C)(C)C)cc(C)c1CC1=NCCN1	inactive
CC#C[C@]1(O)CC[C@H]2[C@@H]3CCC4=CC(=O)CCC4=C3[C@@H](c3ccc(N(C)C)cc3)C[C@@]21C	1.18 µM (active)
CN1CCN2c3ccccc3Cc3ccccc3C2C1 (stereo not given)	18.7 µM (active)
Clc1ccc(C(c2ccccc2Cl)C(Cl)Cl)cc1 (stereo not given)	18.7 µM (active)
CCN1CCCC1CNC(=O)c1cc(S(=O)(=O)CC)c(N)cc1OC (stereo not given)	inactive
CN(C)CCC=C1c2ccccc2C=Cc2ccccc21	14.8 µM (active)
CC(C(=O)O)c1cccc(C(=O)c2ccccc2)c1 (stereo not given)	inactive
Fc1ccc([C@@H]2CCNC[C@H]2COc2ccc3c(c2)OCO3)cc1	inactive
CCC1(c2ccccc2)C(=O)NCNC1=O	3.32 µM (active)
O=C(c1ccc(F)cc1)C1CCN(CCn2c(=O)[nH]c3ccccc3c2=O)CC1	inactive
Cn1ccc2cc3c(cc21)CCN3C(=O)Nc1cccnc1	20.9 µM (active)

SMILES	Potency
CN1CCN(C2=Nc3cc(Cl)ccc3Nc3ccccc32)CC1	inactive
Nc1ccn([C@H]2CC[C@@H](CO)O2)c(=O)n1	13.2 µM (active)
NC12CC3CC(CC(C3)C1)C2	inactive
O=c1[nH]cc(F)c(=O)[nH]1	7.43 µM (active)
Clc1ccccc1C(c1ccccc1)(c1ccccc1)n1ccnc1	18.7 µM (active)
CC1COc2c(N3CCN(C)CC3)c(F)cc3c(=O)c(C(=O)O)cn1c23 (stereo not given)	inactive
CC(C)(Oc1ccc(C2CC2(Cl)Cl)cc1)C(=O)O (stereo not given)	inactive
N[C@@H](Cc1c[nH]c2ccc(O)cc12)C(=O)O	inactive
NC(=O)NO	0.132 µM (active)
CC(CCc1ccc(O)cc1)NCCc1ccc(O)c(O)c1 (stereo not given)	16.6 µM (active)
Clc1ccc2nsnc2c1NC1=NCCN1	inactive
COc1ccc2c(c1)c(CC(=O)O)c(C)n2C(=O)c1ccc(Cl)cc1	13.2 µM (active)
CC[N+](CC)(CC)CCOc1cccc(OCC[N+](CC)(CC)CC)c1OCC[N+](CC)(CC)CC	inactive
COc1nc(C)nc(Cl)c1NC1=NCCN1	18.7 µM (active)
Cc1cn([C@H]2C[C@H](N=[N+]=[N-])[C@@H](CO)O2)c(=O)[nH]c1=O	16.6 µM (active)
CS(=O)(=O)CCNCc1ccc(-c2ccc3ncnc(Nc4ccc(OCc5cccc(F)c5)c(Cl)c4)c3c2)o1	0.0833 µM (active)
Nc1nnc(-c2cccc(Cl)c2Cl)c(N)n1	33.2 µM (active)
O=C1c2c(O)ccc(O)c2C(=O)c2c(NCCNCCO)ccc(NCCNCCO)c21	1.05 µM (active)
COc1cc2nc(N3CCN(C(=O)C4COc5ccccc5O4)CC3)nc(N)c2cc1OC (stereo not given)	18.7 µM (active)
Cc1ccc(-c2cc(C(F)(F)F)nn2-c2ccc(S(N)(=O)=O)cc2)cc1	20.9 µM (active)
